Reference: the supplement of paper PMC12494721
Where a name gives a salt, the structure may show the parent alone.

System: Escherichia coli IAI1
Assay: fold change of Cadaverine concentration vs plate DMSO controls (fold change (ratio)); higher = more amine produced, active = hit call of the paper (significant change in both replicates, either direction)
Details: incubation time: 27 h, anaerobic, 37 °C;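 for the amine columns active = adjusted P below 0.05 in both replicates with a change the same way and a mean fold change under 0.8 or over 1.25; inactive = the rest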
Procedure, shortened: (§1)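 Using LC–triple-quadrupole MS with dynamic MRM, amines were quantified against external calibration curves and corrected for drift within each batch. Samples were whole anaerobic mGAM cultures of four gut strains, grown 27 h at 37 °C from OD 0.1 before 1:1 dilution, extracted with cold acetonitrile/methanol containing 0.1% formic acid and centrifuged. Compounds were present at 20 µM final (sweeteners at 50 µM final). The numbers are fold changes versus plate DMSO controls, each the mean of 2 biological replicates.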

SMILES	fold change of Cadaverine concentration
CC(C)(C)NC(=O)[C@@H]1CN(Cc2cccnc2)CCN1C[C@@H](O)C[C@@H](Cc1ccccc1)C(=O)N[C@H]1c2ccccc2C[C@H]1O [Indinavir sulfate] (20 µM)	1.05 (inactive)
c1ccc2c(c1)CCCC2C1=NCCN1 (centres undefined) [Tetrahydrozoline hydrochloride] (20 µM)	0.966 (inactive)
O=[N+]([O-])c1ccc(O)c2ncccc12 [Nitroxoline] (20 µM)	1.49 (active)
COCC(=O)O[C@]1(CCN(C)CCCc2nc3ccccc3[nH]2)CCc2cc(F)ccc2[C@@H]1C(C)C [Mibefradil hydrochloride] (20 µM)	1.02 (inactive)
Nc1nc(Cl)nc2c1ncn2[C@H]1C[C@H](O)[C@@H](CO)O1 [Cladribine] (20 µM)	0.934 (inactive)
CN(CCOc1ccc(CC2SC(=O)NC2=O)cc1)c1ccccn1 (centres undefined) [Rosiglitazone hydrochloride] (20 µM)	0.926 (inactive)
C[C@@H](O)[C@H]1C(=O)N2C(C(=O)O)=C(S[C@@H]3CN[C@H](C(=O)N(C)C)C3)[C@H](C)[C@H]12 [Meropenem] (20 µM)	0.971 (inactive)
CNCCC=C1c2ccccc2C=Cc2ccccc21 [Norcyclobenzaprine] (20 µM)	1.02 (inactive)
CCCCS(=O)(=O)N[C@@H](Cc1ccc(OCCCCC2CCNCC2)cc1)C(=O)O [Tirofiban hydrochloride] (20 µM)	1 (inactive)
OC[C@H]1O[C@@H](n2cnc3cncnc32)[C@H](O)[C@@H]1O [Nebularine] (20 µM)	0.943 (inactive)
CC1(C)S[C@@H]2[C@H](NC(=O)[C@H](N)c3ccccc3)C(=O)N2[C@H]1C(=O)O [Ampicillin trihydrate] (20 µM)	2.29 (active)
Oc1ncnc2[nH]ncc12 [Allopurinol] (20 µM)	1.01 (inactive)
CC(C)(C)c1ccc(C(=O)CCCN2CCC(OC(c3ccccc3)c3ccccc3)CC2)cc1 [Ebastine] (20 µM)	1.01 (inactive)
CCOC(N)=O [Urethane] (20 µM)	1.03 (inactive)

System: Klebsiella aerogenes DSM 30053
Assay: as above
Details: incubation time: 27 h, anaerobic, 37 °C
Procedure, shortened: as §1

SMILES	fold change of Cadaverine concentration
CC(=O)[C@H]1CC[C@H]2[C@@H]3CC=C4C[C@@H](O)CC[C@]4(C)[C@H]3CC[C@]12C [Pregnenolone] (20 µM)	0.994 (inactive)
CC(C(=O)O)c1ccc(N2Cc3ccccc3C2=O)cc1 (centres undefined) [Indoprofen] (20 µM)	0.982 (inactive)
Cc1cc(O)c(C(=O)N[C@@H](C(=O)N[C@@H]2C(=O)N3C(C(=O)O)=C(CSc4nnnn4C)CS[C@H]23)c2ccc(O)cc2)cn1 [Cefpiramide] (20 µM)	1.08 (inactive)
CC(C)=CCC1C(=O)N(c2ccccc2)N(c2ccccc2)C1=O [Feprazone] (20 µM)	1 (inactive)
COC(=O)C1=C(C)NC(C)=C(C(=O)OCCN(C)Cc2ccccc2)C1c1cccc([N+](=O)[O-])c1 (centres undefined) [Nicardipine hydrochloride] (20 µM)	0.99 (inactive)
COCCOC(=O)C1=C(C)NC(C)=C(C(=O)OC(C)C)C1c1cccc([N+](=O)[O-])c1 (centres undefined) [Nimodipine] (20 µM)	1.01 (inactive)
NS(=O)(=O)c1cc2c(cc1Cl)N=CNS2(=O)=O [Chlorothiazide] (20 µM)	1.01 (inactive)
CC(Oc1ccccc1)C(=O)N[C@@H]1C(=O)N2[C@@H]1SC(C)(C)[C@@H]2C(=O)O (some centres undefined) [Phenethicillin potassium salt] (20 µM)	1.02 (inactive)
Cc1ccc(N(CC2=NCCN2)c2cccc(O)c2)cc1 [Phentolamine hydrochloride] (20 µM)	0.993 (inactive)
CC1(C)O[C@@H]2C[C@H]3[C@@H]4C[C@H](F)C5=CC(=O)CC[C@]5(C)[C@H]4[C@@H](O)C[C@]3(C)[C@]2(C(=O)CO)O1 [Flurandrenolide] (20 µM)	1.04 (inactive)
NS(=O)(=O)c1cc2c(cc1C(F)(F)F)NCNS2(=O)=O [Hydroflumethiazide] (20 µM)	1.01 (inactive)
Nc1nc(/C(=C/CC(=O)O)C(=O)N[C@@H]2C(=O)N3C(C(=O)O)=CCS[C@H]23)cs1 [Ceftibuten] (20 µM)	1.07 (inactive)
O=C(O)Cc1ccc(-c2ccccc2)cc1 [Felbinac] (20 µM)	0.998 (inactive)
Nc1nnc(-c2cccc(Cl)c2Cl)c(N)n1 [Lamotrigine] (20 µM)	0.989 (inactive)
Nc1nc(=O)c2nc(CNc3ccc(C(=O)N[C@@H](CCC(=O)O)C(=O)O)cc3)cnc2[nH]1 [Folic acid] (20 µM)	1.01 (inactive)
Nc1ccc(S(=O)(=O)NC(=O)c2ccccc2)cc1 [Sulfabenzamide] (20 µM)	1.01 (inactive)
CCC(=O)O[C@]1(C(=O)SCF)[C@H](C)C[C@H]2[C@@H]3C[C@H](F)C4=CC(=O)C=C[C@]4(C)[C@@]3(F)[C@@H](O)C[C@@]21C [Fluticasone propionate] (20 µM)	1.01 (inactive)
CCOC(=O)[C@H](CCc1ccccc1)N[C@@H](C)C(=O)N1[C@H](C(=O)O)C[C@@H]2CCC[C@@H]21 [Ramipril] (20 µM)	1.05 (inactive)
CO/N=C(\C(=O)N[C@@H]1C(=O)N2C(C(=O)OCOC(=O)C(C)(C)C)=C(/C=C\c3scnc3C)CS[C@H]12)c1csc(N)n1 [Cefditoren Pivoxil] (20 µM)	1.05 (inactive)
NC[C@H]1O[C@H](O[C@H]2[C@H](O[C@@H]3O[C@H](CO)[C@@H](O)[C@H]3O)[C@@H](O)[C@H](N)C[C@@H]2N)[C@H](N)[C@@H](O)[C@@H]1O [Ribostamycin sulfate salt] (20 µM)	0.994 (inactive)

SMILES	fold change of Cadaverine concentration
Brc1c(NC2=NCCN2)ccc2nccnc12 [Brimonidine L-tartrate] (20 µM)	1.06 (inactive)
O=c1[nH]cnc2c1ncn2[C@H]1CC[C@@H](CO)O1 [Didanosine] (20 µM)	1.03 (inactive)
NS(=O)(=O)Cc1noc2ccccc12 [Zonisamide] (20 µM)	1 (inactive)
CN(C)CCC(c1ccc(Cl)cc1)c1ccccn1 (centres undefined) [Chlorpheniramine maleate] (20 µM)	1 (inactive)
OCC(O)CN1CCN(c2ccccc2)CC1 (centres undefined) [Dropropizine] (20 µM)	0.992 (inactive)
CC(=O)[C@H]1CC[C@H]2[C@@H]3CCC4=CC(=O)CC[C@]4(C)[C@H]3CC[C@]12C [Progesterone] (20 µM)	1.02 (inactive)
CC(C)(C)NC(=O)[C@@H]1CN(Cc2cccnc2)CCN1C[C@@H](O)C[C@@H](Cc1ccccc1)C(=O)N[C@H]1c2ccccc2C[C@H]1O [Indinavir sulfate] (20 µM)	1 (inactive)
c1ccc2c(c1)CCCC2C1=NCCN1 (centres undefined) [Tetrahydrozoline hydrochloride] (20 µM)	1 (inactive)
O=[N+]([O-])c1ccc(O)c2ncccc12 [Nitroxoline] (20 µM)	0.948 (inactive)
COCC(=O)O[C@]1(CCN(C)CCCc2nc3ccccc3[nH]2)CCc2cc(F)ccc2[C@@H]1C(C)C [Mibefradil hydrochloride] (20 µM)	1 (inactive)
Nc1nc(Cl)nc2c1ncn2[C@H]1C[C@H](O)[C@@H](CO)O1 [Cladribine] (20 µM)	1.02 (inactive)
CN(CCOc1ccc(CC2SC(=O)NC2=O)cc1)c1ccccn1 (centres undefined) [Rosiglitazone hydrochloride] (20 µM)	1.03 (inactive)
C[C@@H](O)[C@H]1C(=O)N2C(C(=O)O)=C(S[C@@H]3CN[C@H](C(=O)N(C)C)C3)[C@H](C)[C@H]12 [Meropenem] (20 µM)	1.11 (inactive)
CNCCC=C1c2ccccc2C=Cc2ccccc21 [Norcyclobenzaprine] (20 µM)	0.994 (inactive)
CCCCS(=O)(=O)N[C@@H](Cc1ccc(OCCCCC2CCNCC2)cc1)C(=O)O [Tirofiban hydrochloride] (20 µM)	1.01 (inactive)
OC[C@H]1O[C@@H](n2cnc3cncnc32)[C@H](O)[C@@H]1O [Nebularine] (20 µM)	0.998 (inactive)
CC1(C)S[C@@H]2[C@H](NC(=O)[C@H](N)c3ccccc3)C(=O)N2[C@H]1C(=O)O [Ampicillin trihydrate] (20 µM)	1.06 (inactive)
Oc1ncnc2[nH]ncc12 [Allopurinol] (20 µM)	1.01 (inactive)
CC(C)(C)c1ccc(C(=O)CCCN2CCC(OC(c3ccccc3)c3ccccc3)CC2)cc1 [Ebastine] (20 µM)	0.983 (inactive)
CCOC(N)=O [Urethane] (20 µM)	1.03 (inactive)
